Experimental data taken from the supplement of paper PMC9694430.
Counter-ions that a name gives are not always drawn.

What was measured:
Assay in all cases: thermal shift delta Tm vs DMSO control; higher = stronger stabilization (binding)
Details in all cases: 12.5 µM; protein concentration 2 µM
[1] = tested on: LOC_OS01G01410-cb001
Outline: (§1)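 Purified, E. coli-expressed rice kinase domain constructs were tested by differential scanning fluorimetry in 96-well plates: 19.5 μl of 2 μM kinase in 100 mM potassium phosphate pH 7.5, 150 mM NaCl, 10% glycerol, 5 × SYPRO Orange, plus compound in DMSO. Fluorescence was read from 25°C to 95°C at 0.05°C/s. Melting temperatures came from Boltzmann fits, and the shift is the triplicate mean relative to protein with DMSO alone.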

[2] = tested on: LOC_OS01G02750-cb003
Outline: as §1

[3] = tested on: LOC_OS01G10900-cb004
Outline: as §1

[4] = tested on: LOC_OS01G13800-cb001
Outline: as §1

[5] = tested on: LOC_OS01G14860-cb001
Outline: as §1

[6] = tested on: LOC_OS01G21960-cb002
Outline: as §1

[7] = tested on: LOC_OS01G39600-cb002
Outline: as §1

[8] = tested on: LOC_OS01G48390-cb002
Outline: as §1

[9] = tested on: LOC_OS01G51400-cb002
Outline: as §1

[10] = tested on: T1, LOC_OS01G52050-cb004
T1 sequence (whole entry): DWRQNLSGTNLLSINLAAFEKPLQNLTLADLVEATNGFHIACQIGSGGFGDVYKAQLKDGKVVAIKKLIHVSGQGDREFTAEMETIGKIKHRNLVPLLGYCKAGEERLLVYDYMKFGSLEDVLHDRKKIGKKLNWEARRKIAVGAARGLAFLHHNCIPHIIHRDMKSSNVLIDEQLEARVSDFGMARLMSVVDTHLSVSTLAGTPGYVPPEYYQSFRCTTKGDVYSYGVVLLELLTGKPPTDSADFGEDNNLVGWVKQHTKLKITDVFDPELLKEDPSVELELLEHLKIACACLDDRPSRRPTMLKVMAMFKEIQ
Outline: as §1

[11] = tested on: LOC_OS01G57100-cb003
Outline: as §1

[12] = tested on: LOC_OS01G60330-cb001
Outline: as §1

[13] = tested on: LOC_OS01G60700-cb002
Outline: as §1

[14] = tested on: LOC_OS01G63280-cb003
Outline: as §1

[15] = tested on: LOC_OS01G67340-cb003
Outline: as §1

[16] = tested on: LOC_OS01G70970-cb002
Outline: as §1

[17] = tested on: LOC_OS02G07810-cb001
Outline: as §1

[18] = tested on: LOC_OS02G08530-cb003
Outline: as §1

[19] = tested on: LOC_OS02G14120-cb001
Outline: as §1

[20] = tested on: LOC_OS02G17970-cb001
Outline: as §1

| SMILES | thermal shift delta Tm [1] [°C] | thermal shift delta Tm [2] [°C] | thermal shift delta Tm [3] [°C] | thermal shift delta Tm [4] [°C] | thermal shift delta Tm [5] [°C] | thermal shift delta Tm [6] [°C] | thermal shift delta Tm [7] [°C] | thermal shift delta Tm [8] [°C] | thermal shift delta Tm [9] [°C] | thermal shift delta Tm [10] [°C] | thermal shift delta Tm [11] [°C] | thermal shift delta Tm [12] [°C] | thermal shift delta Tm [13] [°C] | thermal shift delta Tm [14] [°C] | thermal shift delta Tm [15] [°C] | thermal shift delta Tm [16] [°C] | thermal shift delta Tm [17] [°C] | thermal shift delta Tm [18] [°C] | thermal shift delta Tm [19] [°C] | thermal shift delta Tm [20] [°C] |
| --- | --- | --- | --- | --- | --- | --- | --- | --- | --- | --- | --- | --- | --- | --- | --- | --- | --- | --- | --- | --- |
| C=CC(=O)Nc1ccc2ncnc(Nc3cccc(Br)c3)c2c1 | 0.7 | -0.16 | -0.13 | -0.18 | 0.1 | 0.15 | -12.2 | 0.59 | 0.29 | 0 | 0.86 | 0.41 | 0.96 | -0.32 | -0.12 | 0.22 | 0.8 | 0.61 | -0.18 | 0.66 |
| COc1ccc(COc2ccc(Cc3cnc(N)nc3N)cc2OC)cc1 | -0.12 | 1.12 | 2.07 | 0.44 | 0.12 | 0.25 | 0.89 | -0.01 | 0.2 | 0.04 | -0.05 | 0.76 | 1.06 | 0.32 | 0.31 | 0.08 | 0.34 | -0.15 | 1.94 | 1.56 |
| CCS(=O)(=O)N1CC(CC#N)(n2cc(-c3ncnc4[nH]ccc34)cn2)C1 | 0.57 | 1.52 | 0.33 | 0.37 | 2.29 | 1.23 | 0.17 | 0.14 | 0.39 | 1.36 | 2.25 | 0.75 | 1.26 | 1.3 | 0.81 | 0.39 | 0.37 | 1.89 | 4.11 | 0.86 |
| Cn1cc(-c2ccc3nnc(Sc4ccc5ncccc5c4)n3n2)cn1 | 0.49 | 0.09 | 3.13 | -0.11 | -0.13 | 0.18 | 0.17 | 0.29 | 0.08 | 0.42 | 0.37 | 0.34 | 1.28 | 0.23 | 0.43 | 0.3 | 0.16 | 1.1 | 1.81 | 0.07 |
| Cc1cc(N2CCOCC2)cc2[nH]c(-c3c(NC[C@@H](O)c4cccc(Cl)c4)cc[nH]c3=O)nc12 | 4.78 | 2.98 | -0.47 | 0.09 | 1.24 | 1.2 | 2.56 | 1.43 | 0.28 | 3.88 | 1.15 | 6.82 | -0.31 | 1.68 | 1.08 | 1.82 | 0.46 | 4.03 | 1.99 | 0.82 |
| NC[C@@](O)(c1ccc(Cl)cc1)c1ccc(-c2cn[nH]c2)cc1 | 0.04 | 1.13 | 0.24 | 0.5 | 0.53 | 1.22 | -0.16 | 1.06 | 0.36 | 0.51 | 2.29 | 1.43 | 1.37 | 0.56 | 0.77 | 0.29 | 0.52 | 0.75 | 1.05 | 0.63 |
| CC#CC(=O)Nc1ccc2ncnc(Nc3cccc(Br)c3)c2c1 | 2.55 | 1.15 | 2.56 | 0.12 | 1.15 | 0.48 | -0.38 | 2.25 | 0.38 | 1.8 | -0.79 | 0.53 | 1.56 | 0.9 | 1.06 | 0.37 | 0.86 | 1.43 | 2.95 | 1.1 |
| COc1cc2ncc(-c3ccccc3)nc2cc1OC [Tyrphostin AG 1296] | 2.03 | 1.6 | 0.44 | -0.26 | 0.28 | 0 | 0.47 | 0.55 | 0.63 | 1.69 | 0.4 | 3.29 | 1.32 | 1.35 | 1.24 | 0.75 | -0.01 | 1.3 | 2.29 | 0.27 |
| Nc1nc2cc(-c3ccc4ncc(C(=O)N5CCOCC5)n4c3)ccc2o1 [Serabelisib (INK-1117,MLN-1117,TAK-117)] | 0.8 | 1.57 | 2.36 | 0.43 | 1.16 | 0.81 | 0.1 | 0.39 | 0.34 | 3.87 | 1.55 | 0.93 | 0.36 | 0.07 | 1.26 | 1.33 | 0.05 | 1.17 | 2.02 | 0.23 |
| COc1cc2c3cc1Oc1c(OC)c(OC)cc4c1[C@@H](Cc1ccc(O)c(c1)Oc1ccc(cc1)C[C@@H]3N(C)CC2)N(C)CC4 [Berbamine (dihydrochloride)] | -0.04 | 0.3 | 0.03 | -0.62 | -0.18 | 0.36 | -0.05 | 0.32 | -0.01 | 0.22 | 1.3 | -0.73 | 1.22 | -0.06 | 0.28 | 0.03 | -0.23 | 1.1 | 0.03 | -0.21 |
| CNc1nc(Nc2cn(C(C)(C)C#N)nc2C)ncc1C(F)(F)F | 0.23 | 1.65 | 0.23 | 0.93 | 0.11 | 1.18 | -0.3 | 0.76 | 0.31 | 0.37 | 1.92 | 1.38 | 1.27 | 0.69 | 0.49 | 0.2 | 0.4 | 0.86 | 0.65 | 1.09 |
| Oc1cc(O)cc(/C=C/c2ccc(O)c(O)c2)c1 [Piceatannol] | 1.39 | 1.52 | 0.74 | 1 | 1.02 | -0.47 | 1.51 | 1.02 | 0.39 | 1.1 | -0.61 | 1.29 | 1.12 | 1.07 | 0.13 | 0.59 | 1.77 | 1.3 | 0.89 | 1.38 |
| CC(C)(CCCCCC(O)CCCCCC(C)(C)C(=O)O)C(=O)O | 0.55 | 0.54 | 0.09 | 0.41 | -0.23 | 0.39 | -0.54 | 0.29 | 0.29 | 0.02 | -0.51 | 1.18 | 0.87 | -0.01 | 0.52 | 0.21 | 0.4 | 0.32 | 0.05 | 0.59 |
| CC1(C)C=Cc2c(ccc3c2OC[C@@H](c2ccc(O)cc2O)C3)O1 [Glabridin] | 0.95 | 3.18 | 2.07 | 0.08 | 1.32 | 1.14 | 2.12 | 1.81 | 1.35 | 4.83 | 0.87 | 2.93 | -0.87 | 3.61 | 0.86 | 1.29 | -0.38 | 0.24 | 0.34 | 0.51 |
| CCc1cc(Nc2nccc(-c3c(-c4ccc(OC)c(C(=O)Nc5c(F)cccc5F)c4)nc4ccccn34)n2)c(OC)cc1N1CCC(N2CCN(S(C)(=O)=O)CC2)CC1 | 1.23 | -0.77 | 0.34 | 0.56 | 0.33 | 1.05 | 1.04 | 0.41 | 0.3 | 0.04 | 1.35 | 0.65 | 1.19 | 0.43 | 0.06 | 0.26 | 0.77 | 0.82 | 0.04 | 0.47 |
| Cc1cc(O)c(-c2ccc([C@@H](C)CN)cc2)c2c1[nH]c(=O)c1sccc12 [OTS514 hydrochloride] | 0.18 | 0.75 | 1.18 | 0.58 | 5.36 | 1.5 | 0.36 | 1.38 | -0.1 | 1.82 | -0.04 | 2.08 | 1.5 | 0.46 | 0.86 | 0.57 | 0.41 | 1.3 | 4.21 | 1.52 |
| CCN1CCN(Cc2ccc(C(=O)Nc3ccc(C)c(Oc4ccc5c(c4)CC(=O)N5)c3)cc2C(F)(F)F)CC1 | 0.03 | 1.85 | 2.1 | 0.59 | 0.51 | 1.73 | -0.14 | 0.94 | 0.25 | 1.08 | 2.21 | 1.36 | 1.34 | 0.98 | 1.05 | 0.43 | 1.19 | 0.8 | 0.22 | 1.43 |
| Nc1ncc(-c2ccnc(Nc3ccncc3)n2)c(CC2CC2)n1 | 0.71 | 1.52 | 1.79 | 0.81 | 2.55 | 0.87 | 0.29 | 0.57 | 0.15 | 0.96 | 0.51 | 1.45 | 1.53 | 0.58 | 0.33 | 0.37 | 0.77 | 0.52 | 3.13 | 2.16 |
| C=CC(=O)N1CC[C@@H](Oc2nc(Nc3ccc(N4CCC(N5CCN(C)CC5)CC4)cc3)c(C(N)=O)nc2CC)C1 [Naquotinib(ASP8273)] | 5.21 | 1.59 | 4.44 | -0.4 | 4.17 | 2.68 | 1.51 | 3.38 | -0.03 | 2.34 | 0.96 | 9.41 | 0.02 | 0.22 | 1.05 | 5.67 | -0.78 | 4.36 | 8.5 | 0.57 |
| COc1cc2ncnc(Nc3ccc(F)c(Cl)c3)c2cc1NC(=O)/C=C/CN1CCCCC1 | 1.07 | 1.4 | 1.7 | 0.04 | 0.18 | 1.27 | -0.71 | 0.7 | 0.66 | 0.74 | 2.23 | 2.36 | 1.39 | 0.37 | 1.76 | 0.52 | 1.55 | 1.7 | 0.41 | 1.92 |
| C=CC(=O)Nc1cc(Nc2nccc(-c3cn(C)c4ccccc34)n2)c(OC)cc1N(C)CCN(C)C [Osimertinib (AZD9291)] | 0.41 | 0.94 | 0.45 | -0.53 | 0.01 | 0.34 | 0.02 | -0.33 | 0.43 | 0.11 | -0.15 | 1.07 | 1.16 | 0.43 | 0.42 | 0.32 | 0.03 | 3.79 | 3.74 | -0.32 |
| COc1cc2ncnc(Nc3ccc(F)c(Cl)c3)c2cc1OCCCN1CCOCC1 [Gefitinib (ZD1839)] | 1.27 | 0.13 | 3.7 | 0.4 | 0.18 | -0.07 | 1.46 | 2.87 | 0.02 | 0.77 | 0.37 | 0.16 | 1.04 | 0.4 | -0.59 | 0.28 | 0.77 | 0.6 | 4.78 | 0.15 |
| COCC(=O)NC/C=C/c1ccc2ncnc(Nc3ccc(Oc4ccc(C)nc4)c(C)c3)c2c1 | 1.96 | 0.21 | 0.42 | 0.2 | 0.11 | -0.07 | 1.61 | 0.4 | 0.03 | 0.35 | -0.71 | 0.77 | 0.69 | -0.33 | -0.68 | 0.44 | 0.15 | 0.52 | -0.57 | -0.14 |
